Test results from the supplement of paper PMC3342239.
Where a name gives a salt, the structure may show the parent alone.

tested on: Saccharomyces cerevisiae; assay: fraction of cells in G1 phase (DNA content, flow cytometry); higher = more cells with unreplicated DNA (G1 delay); settings: temperature: 30 C; YPD; JTY2953 pdr5 snq2 (sensitized); drug added to: cultures diluted from stationary phase; 6-7 h
In short: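 S. cerevisiae in YPD at 30°C was dosed with library drugs, using a final 20 µg/ml for sensitized JTY2953 diluted 1∶200 from overnight and fixed at 6–7 h, or dosing dividing JTY2953 (fixed at 6 h) and BY4741 (fixed at 4.33 h). Ethanol-fixed, SYTOX Green-stained cells were read by flow cytometry (10,000 events). The G1 fraction is taken as the Dean-Jett-Fox G1 peak area divided by the G1 and G2/M areas combined.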

Row | Structure (SMILES) | fraction of cells in G1 phase
1 | CN(C)CCCN1c2ccccc2Sc2ccc(Cl)cc21 [Chlorpromazine HCl] (62.7212 µM) | 0.278
2 | COC(=O)C1=C(C)NC(C)=C(C(=O)OCC(C)C)C1c1ccccc1[N+](=O)[O-] (stereo not drawn) [Nisoldipine] (51.4901 µM) | 0.605
3 | CC[C@@]1(O)C[C@H](O[C@H]2C[C@H](N(C)C)[C@H](O[C@H]3C[C@H](O)[C@H](O[C@H]4CCC(=O)[C@H](C)O4)[C@H](C)O3)[C@H](C)O2)c2c(cc3c(c2O)C(=O)c2c(O)cccc2C3=O)[C@H]1C(=O)OC [Aclarubicin] (24.6339 µM) | 0.364
4 | CN/C(=N\CCSCc1nc[nH]c1C)NC#N [Cimetidine] (79.2571 µM) | 0.5
5 | CN[C@@H]1[C@H](O[C@H]2[C@H](O[C@H]3[C@H](O)[C@@H](O)[C@H](N=C(N)N)[C@@H](O)[C@@H]3N=C(N)N)O[C@@H](C)[C@]2(O)C=O)O[C@@H](CO)[C@H](O)[C@H]1O [Streptomycin sulfate] (34.3888 µM) | 0.478
6 | CCN(CC)C(=S)SSC(=S)N(CC)CC [Disulfiram] (67.4445 µM) | 0.876
7 | CCN1CCC[C@H]1CNC(=O)c1c(O)c(Cl)cc(Cl)c1OC [Raclopride l-tartrate s(-)] (57.5963 µM) | 0.521
8 | Nc1ccn([C@H]2CC[C@@H](CO)O2)c(=O)n1 [2',3' - dideoxycytidine] (94.687 µM) | 0.474
9 | COc1cc(C)c(/C=C/C(C)=C/C=C/C(C)=C/C(=O)O)c(C)c1C [Acitretin] (61.2745 µM) | 0.563
10 | CC(C)(C)c1ccc(C(O)CCCN2CCC(C(O)(c3ccccc3)c3ccccc3)CC2)cc1 (stereo not drawn) [Terfenadine] (42.4008 µM) | 0.776
11 | COc1ccccc1OCC(O)CN1CCN(CC(=O)Nc2c(C)cccc2C)CC1 (stereo not drawn) [Ranolazine 2HCl] (46.7783 µM) | 0.445
12 | NCCCC[C@H](N[C@@H](CCc1ccccc1)C(=O)O)C(=O)N1CCC[C@H]1C(=O)O [Lisinopril] (49.322 µM) | 0.502
13 | O=C(O)c1cn(C2CC2)c2cc(N3CCNCC3)c(F)cc2c1=O [Ciprofloxacin] (60.3592 µM) | 0.461
14 | Cc1cccc(Nc2ccccc2C(=O)O)c1C [Mefenamic acid] (82.887 µM) | 0.464
15 | CCN(CC)CCOc1ccc(C(=C(Cl)c2ccccc2)c2ccccc2)cc1 [Clomiphene citrate] (49.2645 µM) | 0.88
16 | O=P(O)(O)C(Cl)(Cl)P(=O)(O)O [Clodronate disodium] (81.6683 µM) | 0.505
17 | Cc1ccc(C(=O)c2ccc(CC(=O)O)n2C)cc1 [Tolmetin Na] (77.7328 µM) | 0.482
18 | C=C1/C(=C\C=C2/CCC[C@]3(C)[C@@H]([C@H](C)/C=C/[C@@H](O)C4CC4)CC[C@@H]23)C[C@@H](O)C[C@@H]1O [Calcipotriene] (48.471 µM) | 0.634
19 | O=C(C1CCCCC1)N1CC(=O)N2CCc3ccccc3C2C1 (stereo not drawn) [Praziquantel] (64.0173 µM) | 0.441
20 | Cc1nc2n(c(=O)c1CCN1CCC(c3noc4cc(F)ccc34)CC1)CCCC2 [Risperidone] (48.7216 µM) | 0.472
21 | CN(CCOc1ccc(NS(C)(=O)=O)cc1)CCc1ccc(NS(C)(=O)=O)cc1 [Dofetilide] (45.2927 µM) | 0.551
22 | CC[C@@]1(O)C(=O)OCc2c1cc1n(c2=O)Cc2cc3c(CN(C)C)c(O)ccc3nc2-1 [Topotecan] (47.4544 µM) | 0.481
23 | CCOC(=O)N1CCC(=C2c3ccc(Cl)cc3CCc3cccnc32)CC1 [Loratadine] (52.2338 µM) | 0.778
24 | CC(=O)[C@H]1CC[C@H]2[C@@H]3CC=C4C[C@@H](O)CC[C@]4(C)[C@H]3CC[C@]12C [Pregnenolone] (63.1936 µM) | 0.586
25 | CC(=O)S[C@@H]1CC2=CC(=O)CC[C@]2(C)[C@H]2CC[C@@]3(C)[C@@H](CC[C@@]34CCC(=O)O4)[C@H]12 [Spironolactone] (48.0095 µM) | 0.531
26 | O=C(O)c1cc(/N=N/c2ccc(S(=O)(=O)Nc3ccccn3)cc2)ccc1O [Sulfasalazine] (50.2008 µM) | 0.517
27 | C[C@H](CS)C(=O)N1CCC[C@H]1C(=O)O [Captopril] (92.0434 µM) | 0.633
28 | CC1CCc2c(N3CCC(O)CC3)c(F)cc3c(=O)c(C(=O)O)cn1c23 (stereo not drawn) [Nadifloxacin] (55.4956 µM) | 0.281
